Laboratory results from ChEMBL document CHEMBL3988442, “University of Dundee, Small-Polar-MMV Screening Library” (2021).
For some of these results: Potency and affinity values are given separately.

Columns and labels:
Design in all cases: scale not given: direction of the effect not stated beside the values
[1] = target: Protein translocase subunit SecA (Escherichia coli (strain K12)) (UniProt P10408); test: Assay to Identify E. coli SecA ATPase Inhibitors; assay type: functional; conditions: 30 µM
[2] = target: T1, Ubiquitin-activating enzyme e1, putative (Leishmania donovani (strain BPK282A1)) (UniProt E9BSI1); test: Leishmania donovani Ubiquitin Activating Enzyme (LdE1); assay type: functional; conditions: 30 µM
T1 sequence (whole entry): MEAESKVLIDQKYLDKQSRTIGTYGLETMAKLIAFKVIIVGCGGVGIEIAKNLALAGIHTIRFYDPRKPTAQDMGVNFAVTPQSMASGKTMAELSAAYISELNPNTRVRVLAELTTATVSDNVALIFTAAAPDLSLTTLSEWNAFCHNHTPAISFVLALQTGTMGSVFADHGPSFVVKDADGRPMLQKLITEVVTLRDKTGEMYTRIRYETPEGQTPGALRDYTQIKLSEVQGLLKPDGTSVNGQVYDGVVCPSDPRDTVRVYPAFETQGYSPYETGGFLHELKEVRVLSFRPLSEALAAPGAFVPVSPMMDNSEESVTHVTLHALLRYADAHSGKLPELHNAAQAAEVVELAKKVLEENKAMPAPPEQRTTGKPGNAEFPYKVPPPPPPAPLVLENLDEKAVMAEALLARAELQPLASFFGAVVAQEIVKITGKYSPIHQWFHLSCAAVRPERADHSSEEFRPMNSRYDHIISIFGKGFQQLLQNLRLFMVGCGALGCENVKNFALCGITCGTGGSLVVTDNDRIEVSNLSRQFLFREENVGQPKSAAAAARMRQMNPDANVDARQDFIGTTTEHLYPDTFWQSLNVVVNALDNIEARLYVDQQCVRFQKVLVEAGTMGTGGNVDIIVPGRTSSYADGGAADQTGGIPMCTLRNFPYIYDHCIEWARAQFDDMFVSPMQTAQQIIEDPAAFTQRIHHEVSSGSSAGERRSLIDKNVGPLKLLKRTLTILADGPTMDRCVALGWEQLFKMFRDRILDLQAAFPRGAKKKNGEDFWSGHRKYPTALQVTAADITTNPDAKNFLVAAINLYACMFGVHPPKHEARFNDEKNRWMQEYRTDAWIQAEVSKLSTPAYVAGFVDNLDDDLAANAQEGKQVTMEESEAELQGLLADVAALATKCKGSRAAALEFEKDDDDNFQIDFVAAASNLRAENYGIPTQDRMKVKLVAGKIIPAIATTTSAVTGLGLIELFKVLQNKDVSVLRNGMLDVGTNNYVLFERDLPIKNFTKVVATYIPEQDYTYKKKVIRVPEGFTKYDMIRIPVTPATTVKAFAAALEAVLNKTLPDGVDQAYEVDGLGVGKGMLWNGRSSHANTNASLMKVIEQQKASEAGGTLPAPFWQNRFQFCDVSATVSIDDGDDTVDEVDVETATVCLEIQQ

[3] = target: AMP-activated protein kinase, AMPK (Homo sapiens) (UniProt P54646+O43741+P54619+Q9UGJ0+Q9Y478+Q13131+Q9UGI9); test: AMP-dependent Kinase enzyme assay. An in vitro enzyme assay that detects ADP turnover that is directly proportional to AMPK activity. This uses naive AMPK that is activated during the assay with MK-8722; assay type: functional; conditions: 30 µM
[4] = target: Sialic acid-binding Ig-like lectin 9 (Homo sapiens) (UniProt Q9Y336); test: Hs-Siglec9 ALPHAscreen SOP 20170721; conditions: 10 µM
Trypanosoma cruzi = test: Trypanosoma cruzi phosphomannomutase and mannose-1-phosphate guanylyltransferase assay; assay type: functional; conditions: 10 µM
[5] = target: T2, Arginase-2, mitochondrial (Homo sapiens) (UniProt P78540); test: in vitro enzyme assay to detect the production of urea directly proportional to the activity of Arginase II; assay type: functional; conditions: 33.3 µM; note: in the data most compounds retested in dose-response had high values
T2 sequence (whole entry): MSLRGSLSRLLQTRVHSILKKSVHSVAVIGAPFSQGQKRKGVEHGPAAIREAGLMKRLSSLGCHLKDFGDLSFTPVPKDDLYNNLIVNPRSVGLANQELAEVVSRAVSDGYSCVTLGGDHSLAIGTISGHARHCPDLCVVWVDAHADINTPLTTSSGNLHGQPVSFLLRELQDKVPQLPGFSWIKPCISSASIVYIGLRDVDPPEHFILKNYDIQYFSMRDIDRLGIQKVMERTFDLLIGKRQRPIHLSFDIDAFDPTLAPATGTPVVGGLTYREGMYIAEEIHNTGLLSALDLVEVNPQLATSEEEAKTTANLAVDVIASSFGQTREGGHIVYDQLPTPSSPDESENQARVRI

[6] = target: T3, Proteasome subunit beta (Trypanosoma cruzi) (UniProt O96673); test: Trypanosoma cruzi proteasome chymotrypsin-like activity (TcProtChymo) assay.; note: in the data most compounds retested in dose-response had high values; assay type: functional; conditions: 9.37 µM
T3 sequence (whole entry): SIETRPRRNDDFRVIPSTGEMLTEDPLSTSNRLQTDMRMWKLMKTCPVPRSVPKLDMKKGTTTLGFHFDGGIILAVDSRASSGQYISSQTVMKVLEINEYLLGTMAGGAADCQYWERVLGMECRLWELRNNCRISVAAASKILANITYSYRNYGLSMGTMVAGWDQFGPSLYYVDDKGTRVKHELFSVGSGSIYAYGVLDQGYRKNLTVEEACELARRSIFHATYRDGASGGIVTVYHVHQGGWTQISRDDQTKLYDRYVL

Homo sapiens = species on record: Homo sapiens; test: To identify inhibition of the IFN signalling (Jak-Stat) pathway via expression of an eGFP reporter gene under the control of an IFN-stimulated response element (ISRE) containing MxA promoter.; assay type: functional; conditions: 30 µM
[7] = target: T4, Tyrosyl-tRNA synthetase, putative (Trypanosoma cruzi (strain CL Brener)) (UniProt Q4DSP6); test: Trypanosoma cruzi tyrosyl tRNA synthetase (TcYRS) _High Tyrosine SOP; assay type: functional; conditions: 30 µM; note: in the data most compounds retested in dose-response had high values
T4 sequence (whole entry): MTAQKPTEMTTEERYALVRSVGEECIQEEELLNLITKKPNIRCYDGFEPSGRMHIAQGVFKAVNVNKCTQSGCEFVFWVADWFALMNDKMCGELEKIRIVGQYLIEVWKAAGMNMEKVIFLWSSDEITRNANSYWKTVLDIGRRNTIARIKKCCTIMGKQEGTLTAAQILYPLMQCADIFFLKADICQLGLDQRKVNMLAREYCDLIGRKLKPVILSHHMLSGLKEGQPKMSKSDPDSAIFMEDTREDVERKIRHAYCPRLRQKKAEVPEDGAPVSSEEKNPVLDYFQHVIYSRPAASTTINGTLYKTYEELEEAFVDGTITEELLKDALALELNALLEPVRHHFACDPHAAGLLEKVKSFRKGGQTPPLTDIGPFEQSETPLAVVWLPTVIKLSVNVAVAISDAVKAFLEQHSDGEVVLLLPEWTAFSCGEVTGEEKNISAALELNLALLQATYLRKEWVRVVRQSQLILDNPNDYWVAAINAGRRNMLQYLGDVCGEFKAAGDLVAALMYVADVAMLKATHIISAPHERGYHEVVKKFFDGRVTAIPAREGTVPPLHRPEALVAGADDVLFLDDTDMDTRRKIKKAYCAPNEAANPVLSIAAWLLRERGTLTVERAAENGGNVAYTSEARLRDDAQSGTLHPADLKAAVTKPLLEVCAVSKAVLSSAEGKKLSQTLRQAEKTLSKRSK

[8] = target: T4, Tyrosyl-tRNA synthetase, putative (Trypanosoma cruzi (strain CL Brener)); test: Trypanosoma cruzi tyrosyl tRNA synthetase (TcYRS) SOP; assay type: functional; conditions: 30 µM
[9] = target: Chromo domain-containing protein 1 (Saccharomyces cerevisiae (strain ATCC 204508 / S288c) (Baker's yeast)) (UniProt P32657); test: ScCHD-1 Enzyme Inhibition Assay; assay type: functional; conditions: 30 µM; note: in the data most compounds retested in dose-response had high values
Chain of Chromo domain-containing protein 1 (Saccharomyces cerevisiae (strain ATCC 204508 / S288c) (Baker's yeast)) (P32657 whole entry, the tested form may be a part): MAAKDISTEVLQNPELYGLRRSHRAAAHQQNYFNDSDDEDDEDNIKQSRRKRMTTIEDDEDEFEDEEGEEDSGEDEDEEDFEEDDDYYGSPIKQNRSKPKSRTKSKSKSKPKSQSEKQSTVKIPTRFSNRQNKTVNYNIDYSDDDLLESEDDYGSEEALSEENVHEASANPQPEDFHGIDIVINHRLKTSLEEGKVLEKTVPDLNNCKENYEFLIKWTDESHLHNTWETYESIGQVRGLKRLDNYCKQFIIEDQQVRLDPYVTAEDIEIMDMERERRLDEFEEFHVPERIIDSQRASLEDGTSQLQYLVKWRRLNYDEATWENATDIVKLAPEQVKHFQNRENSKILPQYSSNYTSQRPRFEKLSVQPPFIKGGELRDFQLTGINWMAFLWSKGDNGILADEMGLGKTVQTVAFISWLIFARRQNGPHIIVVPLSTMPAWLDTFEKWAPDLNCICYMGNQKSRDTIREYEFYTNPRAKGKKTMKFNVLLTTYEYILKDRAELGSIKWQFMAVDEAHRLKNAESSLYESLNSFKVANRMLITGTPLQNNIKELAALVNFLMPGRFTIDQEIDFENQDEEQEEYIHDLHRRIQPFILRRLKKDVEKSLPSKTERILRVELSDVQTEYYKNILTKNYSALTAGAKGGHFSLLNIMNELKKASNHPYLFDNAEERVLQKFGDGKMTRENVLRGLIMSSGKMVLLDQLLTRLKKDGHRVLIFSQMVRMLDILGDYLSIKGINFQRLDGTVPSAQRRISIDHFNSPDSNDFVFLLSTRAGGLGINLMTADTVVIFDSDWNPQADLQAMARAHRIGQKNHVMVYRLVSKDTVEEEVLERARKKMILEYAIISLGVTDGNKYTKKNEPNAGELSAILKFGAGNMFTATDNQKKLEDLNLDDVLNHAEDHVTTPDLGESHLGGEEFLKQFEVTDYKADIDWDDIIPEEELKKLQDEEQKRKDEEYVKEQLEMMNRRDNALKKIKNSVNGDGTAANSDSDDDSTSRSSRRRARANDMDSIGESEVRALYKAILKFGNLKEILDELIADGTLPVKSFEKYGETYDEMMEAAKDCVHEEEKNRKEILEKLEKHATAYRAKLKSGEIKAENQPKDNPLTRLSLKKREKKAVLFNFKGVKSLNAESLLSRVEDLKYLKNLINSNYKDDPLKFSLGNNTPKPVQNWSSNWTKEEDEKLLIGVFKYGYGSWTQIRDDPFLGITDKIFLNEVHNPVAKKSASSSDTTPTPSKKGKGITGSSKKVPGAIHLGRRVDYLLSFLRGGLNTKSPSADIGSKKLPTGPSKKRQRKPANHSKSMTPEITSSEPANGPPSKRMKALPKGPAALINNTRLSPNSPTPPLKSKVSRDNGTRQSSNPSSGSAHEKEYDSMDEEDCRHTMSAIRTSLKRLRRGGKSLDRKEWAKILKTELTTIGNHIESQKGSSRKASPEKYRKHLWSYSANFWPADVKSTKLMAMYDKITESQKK

Chain of Sialic acid-binding Ig-like lectin 9 (Homo sapiens) (Q9Y336 whole entry): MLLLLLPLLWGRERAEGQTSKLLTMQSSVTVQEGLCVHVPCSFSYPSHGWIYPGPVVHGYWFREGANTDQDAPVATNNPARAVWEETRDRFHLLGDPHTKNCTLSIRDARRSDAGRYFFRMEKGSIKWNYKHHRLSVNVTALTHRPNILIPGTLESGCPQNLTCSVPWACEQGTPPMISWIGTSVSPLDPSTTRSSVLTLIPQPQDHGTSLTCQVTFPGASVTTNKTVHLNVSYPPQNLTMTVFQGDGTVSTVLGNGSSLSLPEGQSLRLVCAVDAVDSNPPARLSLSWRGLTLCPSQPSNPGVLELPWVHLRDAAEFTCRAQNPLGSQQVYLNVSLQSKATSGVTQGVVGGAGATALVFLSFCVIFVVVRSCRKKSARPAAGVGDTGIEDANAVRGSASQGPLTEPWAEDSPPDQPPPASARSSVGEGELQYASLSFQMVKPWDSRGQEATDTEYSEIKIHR
Chain of Protein translocase subunit SecA (Escherichia coli (strain K12)) (P10408 whole entry): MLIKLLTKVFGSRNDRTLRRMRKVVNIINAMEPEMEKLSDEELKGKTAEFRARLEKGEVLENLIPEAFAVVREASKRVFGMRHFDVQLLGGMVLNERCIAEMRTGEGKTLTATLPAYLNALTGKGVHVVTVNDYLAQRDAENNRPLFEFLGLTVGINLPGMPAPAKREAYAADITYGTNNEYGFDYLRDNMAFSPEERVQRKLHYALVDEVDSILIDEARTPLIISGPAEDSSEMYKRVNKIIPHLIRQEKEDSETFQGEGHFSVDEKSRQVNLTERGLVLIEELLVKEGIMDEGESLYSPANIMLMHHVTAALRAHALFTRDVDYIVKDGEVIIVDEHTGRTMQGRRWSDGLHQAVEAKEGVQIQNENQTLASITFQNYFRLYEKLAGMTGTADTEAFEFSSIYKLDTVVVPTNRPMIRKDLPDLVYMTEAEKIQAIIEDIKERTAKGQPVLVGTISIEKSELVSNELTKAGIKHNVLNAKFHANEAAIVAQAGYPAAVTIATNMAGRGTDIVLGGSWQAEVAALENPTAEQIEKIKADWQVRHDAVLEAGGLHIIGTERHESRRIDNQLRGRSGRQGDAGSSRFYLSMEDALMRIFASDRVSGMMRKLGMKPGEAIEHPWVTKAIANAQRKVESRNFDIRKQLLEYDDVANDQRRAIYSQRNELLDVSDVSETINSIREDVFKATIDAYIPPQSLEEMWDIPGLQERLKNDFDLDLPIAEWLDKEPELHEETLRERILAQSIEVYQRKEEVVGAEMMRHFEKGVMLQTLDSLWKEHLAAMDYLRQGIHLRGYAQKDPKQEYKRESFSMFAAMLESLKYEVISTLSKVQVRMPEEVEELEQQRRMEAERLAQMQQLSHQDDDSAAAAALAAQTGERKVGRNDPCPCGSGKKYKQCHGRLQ

| SMILES | Percent Effect [1] | Percent Effect [2] | Percent Effect [3] | Percent Effect [4] | Percent Effect (Trypanosoma cruzi) | Percent Effect [5] | Percent Effect [6] | Percent Effect (Homo sapiens) | Percent Effect [7] | Percent Effect [8] | Percent Effect [9] |
| --- | --- | --- | --- | --- | --- | --- | --- | --- | --- | --- | --- |
| COc1cc(CCC(=O)NCC2CCCN2C)ccc1OCC(F)(F)F (stereo not drawn) | -2.12% | 7.89% | -14% | 4.13% | -0.0934% | -2.88% | 11.4% | 14.2% | 5.42% | 16.1% | -7.41% |
| CCCNC(=O)Nc1cccc2c1CCN(S(C)(=O)=O)C2 | -9.62% | 18.4% | -0.671% | 6.12% | 4.38% | -35.5% | 6.81% | -3.94% | 3.19% | 18.2% | -1.24% |
| Cc1ccc2c(ccn2CC(=O)NC[C@@H]2CCCN3CCCC[C@H]23)c1 | -5.2% | 28% | -5.58% | 4.06% | 5.5% | -6.16% | 16.3% | -4.16% | 4.23% | 12.8% | -11.5% |
| COc1cccc(CCNC(=O)CN2CCCC2c2noc(C)n2)c1 (stereo not drawn) | -2.79% | 8.11% | 1.21% | -0.359% | -5.48% | 7.21% | 2.51% | 20.8% | 7.92% | 11% | -1.21% |
| CCOCC1CN(C(=O)C2=CCCC2)Cc2cnn(CC)c21 (stereo not drawn) | -2.5% | 16.2% | -0.303% | 0.664% | 3.62% | 3.5% | 19.9% | 9.89% | 3.24% | 12.8% | -2.18% |
| CNC(=O)NC(=O)Cn1cc(-c2ccccc2)cn1 | -4.72% | 6.33% | 12.6% | 5.24% | -5.03% | -1.07% | 8.23% | 17.1% | 2.08% | 10.1% | -4.57% |
| CNc1cc(C2CCCN2Cc2ccccc2C(=O)O)ccn1 (stereo not drawn) | -4.24% | -6.76% | 3.65% | -0.354% | -1.19% | -0.696% | 7.33% | 7.54% | 8.6% | 11.7% | -11.7% |
| CC(Cn1cccn1)NC(=O)N(C)Cc1ccc(Cl)s1 (stereo not drawn) | -7.83% | 2.53% | -3.14% | 9.63% | 7.27% | -8.37% | 0.409% | 2.27% | -1.48% | 3.8% | -2.46% |
